# Data reported in the supplement of paper PMC6555819.
# What was measured:
# Test in all cases: PBM binding z-score (relative to random genomic background probes); higher = stronger binding; sequences stand for … in GC…GCGATTGACAGCGTAGAATGAAGG
# [1] = test system: FXR:RXRa (NR concentration 270 nM, RXRa partner concentration 90 nM)
# Procedure, shortened: (§1)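 Scanned fluorescence from custom Agilent 4×180K protein-binding microarrays was regression-normalized. Binding z-scores use random background probes as reference. Ligand-free nuclear receptor dimers were incubated on the arrays for 1 h and detected with antibodies against each partner (one per run).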
# [2] = test system: LXRa:RXRa (NR concentration 270 nM, RXRa partner concentration 90 nM)
# Procedure, shortened: as §1
# [3] = test system: LXRa homodimer (NR concentration 270 nM)
# Procedure, shortened: as §1
# [4] = test system: LXRb:RXRa (NR concentration 270 nM, RXRa partner concentration 90 nM)
# Procedure, shortened: as §1
# [5] = test system: LXRb homodimer (NR concentration 270 nM)
# Procedure, shortened: as §1
# [6] = test system: PPARa:RXRa (NR concentration 270 nM, RXRa partner concentration 90 nM)
# Procedure, shortened: as §1
# [7] = test system: PPARg:RXRa (NR concentration 180 nM, RXRa partner concentration 90 nM)
# Procedure, shortened: as §1
# [8] = test system: PPARg:RXRa 270nM:90nM, anti-RXR (NR concentration 270 nM, RXRa partner concentration 90 nM)
# Procedure, shortened: as §1
# [9] = test system: PPARg:RXRa 30nM:10nM, anti-RXR (NR concentration 30 nM, RXRa partner concentration 10 nM)
# Procedure, shortened: as §1
# [10] = test system: PPARg:RXRa 90nM:30nM, anti-RXR (NR concentration 90 nM, RXRa partner concentration 30 nM)
# Procedure, shortened: as §1
# [11] = test system: PPARg:RXRa DBDmut IVT, anti-RXR (DBD mutation: RXRa K156A/R161A, NR concentration 270 nM, RXRa partner concentration 90 nM)
# Procedure, shortened: as §1
# [12] = test system: PPARg:RXRa IVT, anti-PPARg (NR concentration 270 nM, RXRa partner concentration 90 nM)
# Procedure, shortened: as §1
# [13] = test system: PPARg DBDmut:RXRa IVT, anti-PPARg (DBD mutation: PPARg1 K132A/R137A, NR concentration 270 nM, RXRa partner concentration 90 nM)
# Procedure, shortened: as §1
# [14] = test system: PPARg DBDmut IVT, anti-PPARg (DBD mutation: PPARg1 K132A/R137A, NR concentration 270 nM)
# Procedure, shortened: as §1
# [15] = test system: PPARg homodimer (NR concentration 180 nM)
# Procedure, shortened: as §1
# [16] = test system: PXR:RXRa (NR concentration 270 nM, RXRa partner concentration 90 nM)
# Procedure, shortened: as §1
# [17] = test system: PXR homodimer (NR concentration 270 nM)
# Procedure, shortened: as §1
# [18] = test system: RARa:RXR (NR concentration 270 nM, RXRa partner concentration 90 nM)
# Procedure, shortened: as §1
# [19] = test system: RARa homodimer (NR concentration 270 nM)
# Procedure, shortened: as §1
# [20] = test system: RARb:RXRa (NR concentration 270 nM, RXRa partner concentration 90 nM)
# Procedure, shortened: as §1
Sequence,PBM binding z-score [1],PBM binding z-score [2],PBM binding z-score [3],PBM binding z-score [4],PBM binding z-score [5],PBM binding z-score [6],PBM binding z-score [7],PBM binding z-score [8],PBM binding z-score [9],PBM binding z-score [10],PBM binding z-score [11],PBM binding z-score [12],PBM binding z-score [13],PBM binding z-score [14],PBM binding z-score [15],PBM binding z-score [16],PBM binding z-score [17],PBM binding z-score [18],PBM binding z-score [19],PBM binding z-score [20]
CCTCGGAGGACAACAGGAGGTCAGGGCTGCCAGA,1.17,1.84,1.45,1.14,-0.784,2.09,0.517,0.522,-0.226,0.18,-0.161,0.479,-0.962,-1.94,1.52,2.11,0.134,2.83,0.694,3.01
CCTAGTTGGTCAGGAGGTCACAGACCGGATATGA,4.08,3.46,1.53,3.38,0.251,4.41,3.79,4.28,1.81,3.37,1.33,3.88,0.154,0.248,3.25,4.28,1.01,4.9,1.4,3.79
TCTTCTAGATCAACAGGAGGTTAAGAAAGATCGA,0.645,1.25,0.194,0.772,0.728,1.24,0.0258,1.94,3.46,2.67,1.93,1.19,1.81,1.8,0.382,0.755,0.113,1.32,0.555,0.762
CCTAATGGGCCAAAGGTCATTGATTCCAATGCTC,5.18,5.16,3.94,4.84,1.08,6.03,11.8,9.96,11.9,12.1,3.94,6.02,0.0676,-0.678,4.32,5.26,1.81,6.51,1.99,4.57
ACAGACAGTTGATGAAGGTAACTCAGGCTATCAT,0.165,-0.156,-0.193,-0.191,0.0371,-0.00843,0.507,-0.149,-0.0201,-0.134,-0.364,-0.0113,0.732,0.538,0.771,0.245,0.258,0.287,0.632,0.225
AGAATGAGCTTATTAAGATCAGGGAATTGCGGTC,-0.612,-0.88,-0.374,-0.82,-0.756,-0.52,0.00552,-0.444,-0.148,-0.365,-0.544,-0.262,0.296,0.244,-0.453,-0.238,-0.13,-0.065,-0.11,-0.496
CCTACTGGGCCAAAAAGGTCATTGGTGCCGATAA,3.94,4.46,3.31,4.08,0.197,4.67,3.1,4.12,1.19,3.34,3.78,4.13,-0.644,-0.94,3.28,4.9,5.2,5.26,0.489,4.07
